Hits are enriched below; roughly 5.5% of the tested compounds scored in any of these assays.
VP16 counter = VP16 counterscreen qHTS for inhibitors of ROR gamma transcriptional activity. Drosophila S2 Gal4-VP16 UAS-luciferase, luminescence, 20 h. Potency, µM (doses to about 53.6 µM), without a hit: at the highest dose activity, negative = inhibition, actives largely listed as inhibitors. actives 3.5% (n = 310,000). AID 2546, 2010;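 also: Gal4-VP16 expression switched on by copper sulfate through the metallothionein promoter; % is scaled to controls: 0 for no effect and ±100 for the full control effect; nearly all actives have a fitted effect of over 50% in size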
RORgamma inh = qHTS for inhibitors of ROR gamma transcriptional activity; Nuclear receptor ROR-gamma (Mus musculus), P51450; Drosophila S2 Gal4-RORgamma UAS-luciferase reporter, 20 h; Potency, µM (series often up to 53.6 µM), inactives show at the top dose activity change, negative = inhibition, hits mostly inhibitors; actives 5.4% (n = 310,000); AID 2551, 2010; also: % is scaled to controls: 0 for no effect and ±100 for the full control effect; nearly all actives have a fitted effect of over 60% in size
Target sequence (P51450 whole entry, looked up, the tested form may be a part): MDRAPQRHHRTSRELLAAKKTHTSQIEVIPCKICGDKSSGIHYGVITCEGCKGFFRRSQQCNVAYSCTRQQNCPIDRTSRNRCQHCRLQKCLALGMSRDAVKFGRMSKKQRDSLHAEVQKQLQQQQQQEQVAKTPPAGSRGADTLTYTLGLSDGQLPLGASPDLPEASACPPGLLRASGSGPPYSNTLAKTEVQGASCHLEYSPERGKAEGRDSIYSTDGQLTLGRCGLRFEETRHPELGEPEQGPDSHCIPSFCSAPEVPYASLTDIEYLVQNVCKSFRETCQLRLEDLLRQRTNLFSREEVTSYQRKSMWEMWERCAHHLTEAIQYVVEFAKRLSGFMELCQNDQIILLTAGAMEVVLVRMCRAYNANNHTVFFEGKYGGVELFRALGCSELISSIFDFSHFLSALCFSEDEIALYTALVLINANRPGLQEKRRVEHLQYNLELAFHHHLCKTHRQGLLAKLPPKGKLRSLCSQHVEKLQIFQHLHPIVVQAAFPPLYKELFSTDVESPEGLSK
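Using a luciferase readout, inhibitors were identified by reduced reporter activity in Drosophila cells coexpressing a copper-inducible Gal4–ROR gamma fusion and UAS-driven Photinus luciferase, incubated 20 hr after 700 uM copper sulfate.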
a7 integrin act = qHTS for Activators of Integrin-Mediated Alleviation for Muscular Dystrophy. actives 0.064% (n = 350,000). alpha7betagal myoblasts, beta-gal FDG fluorescence, 48 h. Potency, µM (doses to about 38.3 µM), without a hit: top-dose activation, usual class: activators;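 also: 100% = response of the positive control SU9516; nearly all actives have a fitted effect of over 60% in size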
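Alpha7betagal+/- myoblasts (passage 13) were plated 16-24 hr, then exposed to compounds (1:260 dilution of DMSO stock) for 48 hours at 37C. After MPER lysis, β-galactosidase reporter activity was read as FDG fluorescence (ex 480/em 540) after 30 minutes.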
Mito fusion act = qHTS Assay for Small Molecule Inhibitors of Mitochondrial Division or Activators of Mitochondrial Fusion; S. cerevisiae fusion-defective mutant growth rescue, CellTiterGlo 48 h; Potency, µM (top dose mostly 46.1 µM), inactives show at the highest dose growth rescue (activation), most hits filed as activators; actives 0.23% (n = 320,000); AID 485298, 2010; also: % of control where 0% means no effect; nearly all actives have a fitted effect of over 45% in size
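Growth-rescue viability read-out: after 48 h at the non-permissive 37C in glycerol/ethanol YPEG, yeast mitochondrial fusion mutants are measured by CellTiterGlo luminescence; compounds (23 nl pinned per well) restoring growth score as division inhibitors or fusion activators.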
uPA surface inh = qHTS for Inhibitors of Cell Surface uPA Generation; cell surface uPA generation assay, qHTS; Potency, µM (doses to about 38.3 µM), inactives show top-dose activity change, negative = inhibition, hits mostly inhibitors; actives 0.31% (n = 330,000); active = well fitted inhibition curve with a large enough effect; inconclusive = small, poorly fitted or top-dose-only effect; inactive = no such curve, though single readings can be large or run the other way; tested in mouse RAW 264.7 cells; also: % is scaled to controls: 0 for no effect and ±100 for the full control effect; nearly all actives have a fitted effect of over 55% in size
Chronic BCR inh = qHTS Assay to Find Inhibitors of Chronic Active B-Cell Receptor Signaling. ABC-DLBCL IkBa-CBG/CBR reporter, luminescence ratio, 4 h. Potency, µM (titrated, usually from 46.1 µM), inactives show at the top dose activity change, negative = inhibition, usual class: inhibitors. actives 0.05% (n = 340,000). AID 493014, 2011; active = well fitted inhibition curve with a large enough effect in the signal ratio, with a control signal flat, not every such curve was filed as active; inconclusive = small, poorly fitted or top-dose-only effect, or effect the other way, or a change in a side signal; the % refers to the signal ratio;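 also: plate controls were basal doxycycline-induced cells for no effect and cells given 10 µM MG132 for full effect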
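Cell line TMD8 (human ABC DLBCL), stably expressing tet-inducible CBG68-IkBa fusion and CBR; IMDM/0.5% FBS; cpd up to 46 uM; dox induction, 4 h, 37C/5% CO2; dual luminescence; green/red ratio; MG132 control.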
* marks the source's active call; other numbers are inactive results; [ ] = dose if it differs, or a comment. Unless noted, calls follow the shape of the dose curve; as a rule, active = well fitted curve in the direction sought with a large enough effect; inconclusive = small, poorly fitted or top-dose-only effect, or another doubt; inactive = no such curve, though single readings can be large; an effect the other way counts as inactive or inconclusive. Potency is read from the fitted curve at half-maximal effect.

Results for Cn1c(-c2cccc3ccccc23)n[nH]c1=S ?
VP16 counter: inconclusive; RORgamma inh: 10µM*; a7 integrin act: 11%; Mito fusion act: 0%; uPA surface inh: 3%; Chronic BCR inh: 5%

Results for Cc1ccc(Cl)cc1NC(=O)Cn1c(=O)oc2cc(S(=O)(=O)N3CCCCCC3)ccc21 ?
Chronic BCR inh: 1%

What do the screens show for `COc1ccc(/C=C/C(=O)c2c(C)cc(C)[nH]c2=O)c2ccccc12`?
VP16 counter: 14µM*; RORgamma inh: inconclusive; a7 integrin act: -37%; Mito fusion act: 2%; uPA surface inh: -12%; Chronic BCR inh: 0%

Results for Cc1cccc(Nc2nc(-c3c(C)nc4ccccn34)cs2)c1 ?
VP16 counter: inconclusive; RORgamma inh: 13µM*; a7 integrin act: -42%; Mito fusion act: -4%; uPA surface inh: inconclusive; Chronic BCR inh: inconclusive

How did Cc1cc(C)c(OCC(=O)Nc2nc3ccccc3[nH]2)c(C)c1 do in these assays?
VP16 counter: -27%; RORgamma inh: 11µM*; a7 integrin act: -17%; Mito fusion act: 8%; uPA surface inh: 3%; Chronic BCR inh: -5%

Results for Cc1ccc(N2CC(NC(=O)Cc3ccc(F)cc3)CC2=O)cc1C (stereo unspecified) ?
Chronic BCR inh: -17%

How did Cc1[nH]n(-c2ccccc2)c(=O)c1C(=O)c1ccc([N+](=O)[O-])cc1 do in these assays?
VP16 counter: -5%; RORgamma inh: 36%; a7 integrin act: -12%; Mito fusion act: -2%; uPA surface inh: -2%; Chronic BCR inh: -18%

What do the screens show for `S=C(Nc1ccc(Cl)cc1)c1nc2ccccc2[nH]1`?
VP16 counter: 20µM*; RORgamma inh: 11µM*; a7 integrin act: -27%; Mito fusion act: 13%; uPA surface inh: -6%; Chronic BCR inh: inconclusive

What do the screens show for `S=C1SCN(Cc2cccnc2)CN1Cc1ccccc1`?
VP16 counter: 6.3µM*; RORgamma inh: 3.2µM*; a7 integrin act: -59%; Mito fusion act: 7%; uPA surface inh: -13%; Chronic BCR inh: inconclusive

Results for COc1ccc(/C=N/n2c(N)nc3ccccc32)cc1OC ?
VP16 counter: inconclusive; RORgamma inh: 13µM*; a7 integrin act: -17%; Mito fusion act: -5%; uPA surface inh: -8%; Chronic BCR inh: inconclusive

What do the screens show for `NCCCC(N)CC(=O)NC1CNC(=O)C(C2CC(O)N=C(N)N2)NC(=O)/C(=C/NC(N)=O)NC(=O)C(CO)NC(=O)C(CO)NC1=O` (stereo unspecified)?
VP16 counter: 2%; RORgamma inh: 5%[10 µM]

How did CC(=NC1CCCC1)c1c(C)[nH]n(-c2nc3ccccc3s2)c1=O do in these assays?
VP16 counter: inconclusive; RORgamma inh: 3.5µM*; a7 integrin act: -11%; Mito fusion act: -14%; uPA surface inh: -7%; Chronic BCR inh: inconclusive

What do the screens show for `Cn1cc(Cl)c(C(=O)NC2CCCCCC2)n1`?
VP16 counter: 24%; RORgamma inh: -4%; a7 integrin act: 0%; Mito fusion act: -1%; uPA surface inh: 0%; Chronic BCR inh: -1%

Results for COc1ccc(-c2cc(C(F)F)n3ncc(C(=O)N4CCN(C(=O)c5ccco5)CC4)c3n2)cc1 ?
VP16 counter: -8%; RORgamma inh: 36%; a7 integrin act: -1%; Mito fusion act: -4%; uPA surface inh: 10µM*; Chronic BCR inh: inconclusive

Results for CN(C)CCc1c[nH]c2ccc(CC3COC(=O)N3)cc12 (stereo unspecified) ?
VP16 counter: 4%; RORgamma inh: -17%

Results for Cc1cc(NS(=O)(=O)c2ccc(NC(=S)NC(=O)/C=C/c3ccccc3)cc2)no1 ?
VP16 counter: 0%; RORgamma inh: inconclusive; a7 integrin act: -16%; Mito fusion act: -1%; uPA surface inh: -9%; Chronic BCR inh: inconclusive

Results for O=C(Nc1nccs1)C1(S(=O)(=O)c2ccc(Cl)cc2)CC1 ?
VP16 counter: inconclusive; RORgamma inh: 7.1µM*; a7 integrin act: 11%; Mito fusion act: 4%; Chronic BCR inh: inconclusive

Results for CC(C)(CNC(=O)c1ccc([N+](=O)[O-])c(Cl)c1)CNC(=O)c1ccc([N+](=O)[O-])c(Cl)c1 ?
VP16 counter: 5µM*; RORgamma inh: inconclusive; a7 integrin act: -46%; Mito fusion act: -23%; uPA surface inh: 1%; Chronic BCR inh: inconclusive

How did O=C(Nc1ccc(Cl)cc1)[C@@H]1[C@@H]2C(=O)N(c3ccc4ccccc4c3)C(=O)[C@@H]2[C@H]2C=CC=NN21 do in these assays?
VP16 counter: 5%; RORgamma inh: -15%; a7 integrin act: -44%; Mito fusion act: -1%; uPA surface inh: 3%; Chronic BCR inh: inconclusive

What do the screens show for `O=C(Nc1ccc(S(=O)(=O)NC2=NCCCCC2)cc1)c1ccc([N+](=O)[O-])s1`?
a7 integrin act: -46%; Mito fusion act: -2%; uPA surface inh: 10µM*; Chronic BCR inh: 5%

What do the screens show for `COc1ccccc1CC(=O)OC(C)C(=O)Nc1ccc(S(=O)(=O)N2CCCCC2)cc1` (stereo unspecified)?
a7 integrin act: -2%; Mito fusion act: 0%; uPA surface inh: -4%; Chronic BCR inh: -8%

Results for CCOc1ccc(NC(=S)Nc2ccc3nsnc3c2)cc1 ?
VP16 counter: inconclusive; RORgamma inh: -91%; a7 integrin act: -17%; Mito fusion act: -2%; uPA surface inh: 1%; Chronic BCR inh: 5%

What do the screens show for `Cn1c(CSCc2ccc(Cl)cc2)n[nH]c1=S`?
VP16 counter: 13µM*; RORgamma inh: 2.8µM*; a7 integrin act: 20%; Mito fusion act: -3%; uPA surface inh: -10%; Chronic BCR inh: 2%

What do the screens show for `COc1ccc(/C=C/C(=O)NC(C)CCc2ccccc2)cc1OC` (stereo unspecified)?
VP16 counter: -11%; RORgamma inh: 31%; a7 integrin act: -21%; Mito fusion act: 12%; uPA surface inh: -11%; Chronic BCR inh: inconclusive

Results for CCC/C(=N\NC(=O)c1ccco1)c1ccc(Cl)s1 ?
VP16 counter: 18µM*; RORgamma inh: 11µM*; a7 integrin act: -21%; Mito fusion act: 6%; uPA surface inh: -10%; Chronic BCR inh: 0%

Results for CN(c1ccccc1)S(=O)(=O)c1ccc(NC(=O)c2cccs2)cc1 ?
VP16 counter: -6%; RORgamma inh: 17%; a7 integrin act: -7%; Mito fusion act: 4%; uPA surface inh: 8%; Chronic BCR inh: -1%

Source: PubChem
